Values without a mark were called inactive. The source made the active and inactive calls. Calls follow the shape of the dose curve; as a rule, active = well fitted curve in the direction sought with a large enough effect in the signal ratio in the repeat runs (not every such curve was filed as active); inconclusive = weak or mixed curves, or effect the other way; inactive = no such curve, though single readings can be large or run the other way; the % refers to the signal ratio.
Biological target: Estrogen receptor (Homo sapiens) (UniProt P03372)
Experiment: qHTS assay to identify small molecule antagonists of the estrogen receptor alpha (ER-alpha) signaling pathway (AID 743069)
Conditions: HEK293 ER-alpha-UAS-bla, beta-lactamase ratio, antagonist mode; series mostly up to 69.4 µM; activity, negative = inhibition: at the top concentration
Text: National Center for Advancing Translational Sciences [NCATS]
NIH Chemical Genomics Center [NCGC]
U.S. Environmental Protection Agency [EPA]
National Institutes of Environmental Health Sciences [NIEHS]
National Toxicology Program [NTP]
U.S. Food and Drug Administration [FDA]
Estrogen receptor (ER), a nuclear hormone receptor, plays an important role in development, metabolic homeostasis and reproduction. Two subtypes of ER, ER-alpha and ER-beta have similar expression patterns with some uniqueness in both types. Endocrine disrupting chemicals (EDCs) and their interactions with steroid hormone receptors like ER causes disruption of normal endocrine function. To identify the compounds that inhibit ER signaling, an ER-alpha-UAS-bla GripTiteTM cell line (Invitrogen, Carlsbad, CA, USA) containing a beta-lactamase reporter gene under the control of an Upstream Activator Sequence (UAS) stably integrated into HEK293 cells was used to screen the Tox21 10K compound library.
Tox21 Assay Protocol Summary:
ER-alpha-bla cells were cultured in assay medium containing 2% charcoal stripped FBS overnight in the culture flasks before the assay was performed. The cells were dispensed at 5,000 cells/5 uL of assay medium per well into black wall/clear-bottom 1536-well plates using a Multidrop Combi (ThermoFisher Scientific, Waltham, MA) dispenser. After the assay plates were incubated at a 37C and 5% CO2 for 4 hr, 23 nL of compounds dissolved in DMSO, positive controls or DMSO only was transferred to the assay plate by a Pintool station (Kalypsys, San Diego, CA), followed by addition of 1 uL of 17beta-estradiol in assay medium using a Flying Reagent Dispenser (Aurora Discovery, San Diego, CA). The plates were incubated at 37C and 5% CO2 for 18 hr. Then 1 uL of LiveBLAzerTM B/G FRET substrate was added using a Flying Reagent Dispenser, the plates were incubated at room temperature for 2 hours, and fluorescence intensity was measured by an Envision plate reader (PerkinElmer, Shelton, CT).
% is scaled to controls: 0 for no effect and ±100 for the full control effect; potency is read from the fitted curve at half-maximal effect.

Chain of Estrogen receptor (Homo sapiens) (P03372 whole entry, looked up): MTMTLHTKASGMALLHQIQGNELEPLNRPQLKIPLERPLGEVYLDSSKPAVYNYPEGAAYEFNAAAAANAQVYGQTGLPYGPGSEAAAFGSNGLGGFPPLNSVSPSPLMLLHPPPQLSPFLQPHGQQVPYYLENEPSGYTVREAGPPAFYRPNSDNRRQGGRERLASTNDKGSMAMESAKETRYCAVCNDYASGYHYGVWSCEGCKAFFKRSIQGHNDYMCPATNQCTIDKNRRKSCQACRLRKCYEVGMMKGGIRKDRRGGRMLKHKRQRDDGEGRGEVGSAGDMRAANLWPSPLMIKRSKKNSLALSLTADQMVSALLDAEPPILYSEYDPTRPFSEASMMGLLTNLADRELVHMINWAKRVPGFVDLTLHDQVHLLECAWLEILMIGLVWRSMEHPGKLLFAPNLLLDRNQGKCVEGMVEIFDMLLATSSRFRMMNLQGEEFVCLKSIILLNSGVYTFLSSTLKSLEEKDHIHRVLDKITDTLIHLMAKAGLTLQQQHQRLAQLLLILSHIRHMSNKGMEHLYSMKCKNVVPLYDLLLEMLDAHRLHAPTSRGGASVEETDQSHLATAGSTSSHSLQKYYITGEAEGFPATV

Structure (SMILES) | activity, negative = inhibition | Potency
CC1CCC(NC(=O)N(CCCl)N=O)CC1 (stereo not given) | 2.69% | 
O=C1C(=O)c2ncccc2-c2cccnc21 | -10.2% | 
CCC[C@@H]1C[C@@H](C(=O)N[C@@H]([C@H]2O[C@H](SC)[C@H](O)[C@@H](O)[C@H]2O)[C@H](C)Cl)N(C)C1 | -3.97% | 
CN1[C@@H]2CCC[C@H]1CC(NC(=O)c1nn(C)c3ccccc13)C2 (stereo not given in full) | -1.79% | 
CC(CN1c2ccccc2Sc2ccc(S(=O)(=O)N(C)C)cc21)N(C)C (stereo not given) | 35.2% | 
Clc1ccc(COC(Cn2ccnc2)c2ccc(Cl)cc2Cl)c(Cl)c1 (stereo not given) | 23.8% [at 32.6 µM] | 
CCCCCCCCCCCCCCCCCCOP(=O)([O-])OC1CC[N+](C)(C)CC1 | -10.8% [at 32.6 µM] | 
Cc1nc(NS(=O)(=O)c2ccc(N)cc2)nc(C)c1Br | 16.4% | 
CN(C)c1ccc(C(=C2C=CC(=[N+](C)C)C=C2)c2c(O)c(S(=O)(=O)[O-])cc3cc(S(=O)(=O)O)ccc23)cc1 | 2.57% | 
CCCCC(=O)N(Cc1ccc(-c2ccccc2-c2nn[nH]n2)cc1)[C@@H](C(=O)O)C(C)C | 7.3% | 
CS(=O)(=O)NC(=O)CCC/C=C\C[C@H]1C(=O)C[C@@H](O)[C@@H]1/C=C/[C@H](O)COc1ccccc1 | -15.9% | 
N#Cc1ccc2c(c1)N(CCCN1CCC(O)CC1)c1ccccc1S2 | -33.4% | 
CN(C)CCC=C1c2ccccc2C(C)(C)c2ccccc21 | -9.78% | 
CCCCc1cc2c(=O)c(C(=O)OC)c[nH]c2cc1OCc1ccccc1 | -28.3% | 
CCN(CC)CCOC(=O)c1ccc(N)cc1Cl | 5.87% | 
CCCc1ccc(C(=O)O)cc1 | 3.2% | 
CC(=O)O[C@H]1C(=O)[C@@]2(C)[C@H]([C@H](OC(=O)c3ccccc3)[C@]3(O)C[C@H](OC(=O)[C@H](O)[C@@H](NC(=O)c4ccccc4)c4ccccc4)C(C)=C1C3(C)C)[C@]1(OC(C)=O)CO[C@@H]1C[C@@H]2O | -3.85% | 
COc1ccc(C[C@H](N)C(=O)N[C@H]2[C@@H](O)[C@H](n3cnc4c(N(C)C)ncnc43)O[C@@H]2CO)cc1 |  | 4.25 µM [inconclusive] (active)
COc1cc(Br)c(C[N+]2(CCOCCC3CCC4CC3C4(C)C)CCOCC2)cc1OC (stereo not given) | -31.9% | 
O=C1NCCN1c1ncc([N+](=O)[O-])s1 | 4.26% [at 32.6 µM] | 

Structure (SMILES) | activity, negative = inhibition | Potency
CC(=O)N[C@@H]1C(O[C@H]2O[C@H](C(=O)O)C(O)[C@H](O)[C@H]2O)[C@H](O)[C@@H](CO)O[C@H]1O[C@@H]1C(C(=O)O)O[C@@H](O[C@H]2[C@H](O)[C@@H](CO)OC(O)[C@@H]2NC(C)=O)[C@H](O)[C@H]1O (stereo not given in full) | 3.73% | 
NC[C@@H]1O[C@H](O[C@H]2[C@@H](O)[C@H](O[C@@H]3[C@@H](O)[C@H](N)C[C@H](N)[C@H]3O[C@H]3O[C@H](CO)[C@@H](O)[C@H](O)[C@H]3N)O[C@@H]2CO)[C@H](N)[C@@H](O)[C@@H]1O | 1.78% | 
CN=C(NC)NCc1ccccc1 | -9.6% | 
CO/N=C(\C(=O)N[C@@H]1C(=O)N2C(C(=O)OCOC(=O)C(C)(C)C)=C(/C=C\c3scnc3C)CS[C@H]12)c1csc(N)n1 | -22.1% | 
CC1CC(OC(=O)C(O)c2ccccc2)CC(C)(C)C1 (stereo not given) | 17% | 
NC(=O)c1ccc[n+]([C@@H]2O[C@H](COP(=O)([O-])OP(=O)(O)OC[C@H]3O[C@@H](n4cnc5c(N)ncnc54)[C@H](O)[C@@H]3O)[C@@H](O)[C@H]2O)c1 | 10.7% [at 32.6 µM] | 
C[C@H](O)[C@H](O)[C@H]1CNc2nc(N)[nH]c(=O)c2N1 | -4.28% | 
CO/N=C(\C(=O)N[C@@H]1C(=O)N2C(C(=O)O)=C(CSC(=O)c3ccco3)CS[C@H]12)c1csc(N)n1 | -1.78% | 
CCCCC(O)c1ccccc1 (stereo not given) | -5.47% | 
CC(C)(C)NC[C@H](O)COc1ccccc1C1CCCC1 | -12.4% [at 32.6 µM] | 
CC(=O)N(CC(C)C(=O)O)c1c(I)cc(I)c(N)c1I (stereo not given) | 3.99% [at 32.6 µM] | 
CCN(CC)CCOC(=O)c1cccnc1 | -6.1% | 
O=C(NOC[C@H](O)CO)c1ccc(F)c(F)c1Nc1ccc(I)cc1F | -15.1% | 
COC(=O)[C@H]1[C@H]2C[C@@H]3c4[nH]c5cc(OC)ccc5c4CCN3C[C@H]2C[C@H](OC)[C@@H]1OC | -5.18% | 
CC(=O)OC[C@H]1O[C@@H](O[C@H]2[C@H](O)[C@@H](OC(=O)c3ccccc3C(=O)O)[C@H](O)O[C@@H]2COC(C)=O)[C@H](O)[C@@H](OC(=O)c2ccccc2C(=O)O)[C@@H]1O | -12.6% | 
CC(=O)N=c1sc(S(N)(=O)=O)nn1C | 5.3% [at 32.6 µM] | 
C=CCN1CCCC1CNC(=O)c1cc(S(N)(=O)=O)cc(OC)c1OC (stereo not given) | -0.341% | 
COC(=O)[C@@H](N)CS | -8.51% | 
Cn1c(=O)c2c(ncn2CCOC(=O)C(C)(C)Oc2ccc(Cl)cc2)n(C)c1=O | -17% | 
C=CCCCCCCCCC(=O)OC | -5.85% | 
